Measured values reported in PubChem BioAssay (Tox21).
Records with an inconclusive call do not appear. Calls of active or inactive are those of the source. Unless noted, calls come from the whole dose curve; as a rule, active = well fitted curve in the direction sought with a large enough effect in the repeat runs; inconclusive = weak or mixed curves; inactive = no such curve, though single readings can be large; an effect the other way counts as inactive or inconclusive.

Legend:
[1] = Human pregnane X receptor (PXR) small molecule agonists, qHTS cell viability counter screen (AID 1346977); note: nearly all actives have a fitted effect of over 50% in size
Method in brief: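 PXR-Luc HepG2, 2,000 cells/well, 5% charcoal-stripped FBS; 5hr settle; cpd 24hr, 37C/5% CO2; CellTiter-Fluor at 23hr, read 1hr later (fluorescence).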

[2] = Caspase-3/7 induction in HepG2 cells by small molecules, qHTS assay (AID 1346978); note: nearly all actives have a fitted effect of over 15% in size
Method in brief: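 Wild-type HepG2 cells, 2,000/well, settled 5 hr at 37 C and 5% CO2, then compound-treated for 17 hr; caspase-3/7 activity read by luminescent Caspase-Glo 3/7 after 30 min at room temperature.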

[3] = Caspase-3/7 induction in CHO-K1 cells by small molecules, qHTS cell viability counter screen (AID 1346979); note: nearly all actives have a fitted effect of over 35% in size; note: potency is the fitted concentration of half-maximal effect
Method in brief: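 Cells (CHO-K1, wild type) are plated at 1,500 per well and incubated 5hr. Test compounds in DMSO are then pinned in, followed by 16hr at 37C and 5% CO2. Viability is read by CellTiter-Fluor fluorescence after 1hr.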

[4] = Caspase-3/7 induction in CHO-K1 cells by small molecules, qHTS assay (AID 1346980); note: nearly all actives have a fitted effect of over 15% in size
Method in brief: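 Wild-type CHO-K1 cells exposed to compounds for 17hr at 37 C, 5% CO2. Caspase-3/7 activity then measured by Caspase-Glo 3/7 luminescence after 30min at room temperature.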

[5] = Caspase-3/7 induction in HepG2 cells by small molecules, qHTS cell viability counter screen (AID 1346981); note: series mostly up to about 92 µM; nearly all actives have a fitted effect of over 30% in size
Method in brief: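 Viability determined by CellTiter-Fluor fluorescence in HepG2 wells also used for the luminescent Caspase-Glo 3/7 read. Compounds were present for 16 hr at 37 C, 5% CO2 before reagent addition.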

[6] = target: Nuclear receptor subfamily 1 group I member 2 (Homo sapiens) (UniProt O75469); assay: Human pregnane X receptor (PXR) small molecule agonists, qHTS assay (AID 1346982); note: nearly all actives have a fitted effect of over 35% in size; note: potency is the fitted concentration of half-maximal effect
Method in brief: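 Compound-induced hPXR transactivation of a CYP3A4 luciferase reporter was scored in HepG2 PXR-Luc cells over 24 hr at 37 C, 5% CO2, by luminescence.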

[7] = target: Cytochrome P450 2D6 (Homo sapiens) (UniProt P10635); assay: Cytochrome P450 Family 2 Subfamily D Member 6 (CYP2D6) small molecule antagonists: luciferase reporter qHTS assay (AID 1671196); note: nearly all actives have a fitted effect of over 50% in size; note: potency is the fitted concentration of half-maximal effect; for activity change, negative = inhibition: series mostly up to about 120 µM
Method in brief: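 Each well received CYP2D6 with its proluciferin substrate and chemical, sat 10 min, then got NADPH regeneration solution for 1 h at room temperature. Luminescence in RLU served as the activity measure.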

[8] = target: Cytochrome P450 2C19 (Homo sapiens) (UniProt P33261); assay: Cytochrome P450 Family 2 Subfamily C Member 19 (CYP2C19) small molecule antagonists: luciferase reporter qHTS assay (AID 1671197); note: nearly all actives have a fitted effect of over 65% in size; note: potency is the fitted concentration of half-maximal effect; for activity change, negative = inhibition: series mostly up to about 120 µM
Method in brief: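 CYP2C19 P450-Glo, 1536-well qHTS. Cpd + enzyme/proluciferin substrate 10 min RT; + NADPH regen, 37C 1 h; stop with luciferin detection reagent, 20 min RT, luminescence (RLU). Pos ctrl ketoconazole.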

[9] = target: Cytochrome P450 2C9 (Homo sapiens) (UniProt P11712); assay: Cytochrome P450 Family 2 Subfamily C Member 9 (CYP2C9) small molecule antagonists: luciferase reporter qHTS assay (AID 1671198); note: nearly all actives have a fitted effect of over 50% in size; note: potency is the fitted concentration of half-maximal effect; for activity change, negative = inhibition: series mostly up to about 120 µM
Method in brief: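 P450-Glo proluciferin substrate with CYP2C9 enzyme; 10 min RT preincubation, then NADPH regeneration 1 h at 37C; luciferin detection reagent 20 min RT, luminescence in relative luminescence units.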

[10] = target: Cytochrome P450 1A2 (Homo sapiens) (UniProt P05177); assay: Cytochrome P450 Family 1 Subfamily A Member 2 (CYP1A2) small molecule antagonists: luciferase reporter qHTS assay (AID 1671199); note: nearly all actives have a fitted effect of over 50% in size; note: potency is the fitted concentration of half-maximal effect; for activity change, negative = inhibition: series mostly up to about 120 µM
Method in brief: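 Enzymatic CYP1A2 assay, human, luminescent: 10 min compound–enzyme–substrate preincubation, 1 h NADPH-dependent turnover, 20 min detection step, room temperature throughout. Reduced light indicates lower CYP1A2 activity.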

[11] = target: Voltage-gated inwardly rectifying potassium channel KCNH2 (Homo sapiens) (UniProt Q12809); assay: Human Ether-a-go-go-Related Gene (hERG) channel small molecule antagonists: fluorescence cell-based qHTS assay (AID 1671200); note: nearly all actives have a fitted effect of over 50% in size; note: potency is the fitted concentration of half-maximal effect;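 for activity change, negative = inhibition: hERG-expressing U2OS cells given a thallium stimulus after FluxOR II dye loading; series mostly up to about 77 µM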
Method in brief: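 Channel function was assessed by thallium flux. Cells seeded the previous day and kept at 37 C took up FluxOR II dye over 1 h in the dark at room temperature, then sat another 10 min before stimulation.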

[12] = target: Cytochrome P450 3A4 (Homo sapiens) (UniProt P08684); assay: Cytochrome P450 Family 3 Subfamily A Member 4 (CYP3A4) small molecule antagonists: luciferase reporter qHTS assay (AID 1671201); note: nearly all actives have a fitted effect of over 50% in size; note: potency is the fitted concentration of half-maximal effect; for activity change, negative = inhibition: series mostly up to about 120 µM
Method in brief: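 Compounds in DMSO were pin-transferred onto CYP3A4 enzyme-substrate mix and held 10 min at room temperature. NADPH regenerating solution started the reaction for 1 h; luciferin detection reagent stopped it, and luminescence was read after 20 min.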

[13] = target: Thyrotropin-releasing hormone receptor (Homo sapiens) (UniProt P34981); assay: qHTS assay to identify small molecule agonists of the thyrotropin-releasing hormone receptor (TRHR) signaling pathway (AID 1346891; calls by dose curve; note: series mostly up to about 58 µM)
Method in brief: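 Intracellular calcium rise, read as fluorescence every second for 3 min, served as the agonist signal in dye-loaded HEK293 cells expressing TRHR; each compound ran at 15 concentrations in triplicate.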

[14] = target: Nuclear receptor subfamily 1 group I member 2 (Rattus norvegicus) (UniProt Q9R1A7); assay: Rat pregnane X receptor (rPXR) activation by small molecules, qHTS assay (AID 1346983); conditions: rPXR luciferase reporter cells, One-Glo luminescence, 24 h; max activation: stronger effect = higher value; note: nearly all actives have a fitted effect of over 20% in size
Method in brief: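 Cell-based rPXR activation assay: rPXR cells, 2,000 per well, rested 5hr at 37 C, then exposed to compounds in DMSO for 24 hr at 37 C. Luciferase activity read by One-Glo luminescence after 30 min at room temperature.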

[15] = target: Nuclear receptor subfamily 1 group I member 2 (Homo sapiens) (UniProt O75469); assay: Human pregnane X receptor (PXR) activation by small molecules, qHTS assay (AID 1346985); note: nearly all actives have a fitted effect of over 40% in size; note: potency is the fitted concentration of half-maximal effect
Method in brief: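 DPX-2 cells (HepG2 co-transfected with a PXR response element and a CYP3A4-promoter luciferase construct) were seeded at 2,000 per well, rested 5 hr at 37C, then exposed to DMSO-dissolved compounds for 24 hr. Activation was read as luciferase luminescence.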

[16] = target: Nuclear receptor subfamily 1 group I member 2 (Homo sapiens) (UniProt O75469); assay: CYP3A4 induction through human pregnane X receptor (PXR) by small molecules, qHTS assay (AID 1346984); note: nearly all actives have a fitted effect of over 40% in size
Method in brief: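 Readings come from a luciferase reporter: DPX-2 cells, which are HepG2 cotransfected with PXR and a CYP3A4-promoter construct, were exposed to test compounds for 24 h at 37C before One-Glo detection.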
% is set by controls: 0 for no effect and ±100 for the full control effect.

Chain of Voltage-gated inwardly rectifying potassium channel KCNH2 (Homo sapiens) (Q12809 whole entry, looked up): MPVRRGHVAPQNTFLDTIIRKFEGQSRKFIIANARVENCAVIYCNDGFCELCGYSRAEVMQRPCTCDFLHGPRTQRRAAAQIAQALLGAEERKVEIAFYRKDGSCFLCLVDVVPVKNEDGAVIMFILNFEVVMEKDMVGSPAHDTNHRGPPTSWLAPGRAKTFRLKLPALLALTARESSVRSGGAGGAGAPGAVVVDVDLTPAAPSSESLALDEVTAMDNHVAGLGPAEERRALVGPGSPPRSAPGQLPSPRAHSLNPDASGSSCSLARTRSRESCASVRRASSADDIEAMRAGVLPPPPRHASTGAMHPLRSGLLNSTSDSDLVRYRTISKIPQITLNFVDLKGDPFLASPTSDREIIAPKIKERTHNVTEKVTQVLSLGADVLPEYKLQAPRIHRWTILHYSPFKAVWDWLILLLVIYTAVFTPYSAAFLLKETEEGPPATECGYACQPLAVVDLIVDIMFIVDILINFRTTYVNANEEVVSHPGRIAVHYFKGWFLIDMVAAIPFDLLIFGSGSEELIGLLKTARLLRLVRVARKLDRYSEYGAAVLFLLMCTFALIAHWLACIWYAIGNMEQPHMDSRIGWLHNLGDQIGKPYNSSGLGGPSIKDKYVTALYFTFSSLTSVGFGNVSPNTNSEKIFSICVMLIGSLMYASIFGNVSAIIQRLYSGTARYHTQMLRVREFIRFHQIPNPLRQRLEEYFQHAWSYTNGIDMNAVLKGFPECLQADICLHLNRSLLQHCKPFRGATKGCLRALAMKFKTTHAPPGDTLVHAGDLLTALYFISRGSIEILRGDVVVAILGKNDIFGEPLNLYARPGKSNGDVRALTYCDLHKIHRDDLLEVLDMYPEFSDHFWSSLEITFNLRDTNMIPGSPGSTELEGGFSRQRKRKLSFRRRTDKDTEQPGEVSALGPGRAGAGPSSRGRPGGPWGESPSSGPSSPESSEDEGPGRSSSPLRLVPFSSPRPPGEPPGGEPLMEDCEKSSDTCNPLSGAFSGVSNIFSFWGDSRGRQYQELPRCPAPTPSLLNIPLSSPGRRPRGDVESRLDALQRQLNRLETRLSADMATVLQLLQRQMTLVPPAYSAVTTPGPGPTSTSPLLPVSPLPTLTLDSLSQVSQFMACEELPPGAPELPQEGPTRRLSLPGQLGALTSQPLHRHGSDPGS
Chain of Nuclear receptor subfamily 1 group I member 2 (Rattus norvegicus) (Q9R1A7 whole entry, looked up): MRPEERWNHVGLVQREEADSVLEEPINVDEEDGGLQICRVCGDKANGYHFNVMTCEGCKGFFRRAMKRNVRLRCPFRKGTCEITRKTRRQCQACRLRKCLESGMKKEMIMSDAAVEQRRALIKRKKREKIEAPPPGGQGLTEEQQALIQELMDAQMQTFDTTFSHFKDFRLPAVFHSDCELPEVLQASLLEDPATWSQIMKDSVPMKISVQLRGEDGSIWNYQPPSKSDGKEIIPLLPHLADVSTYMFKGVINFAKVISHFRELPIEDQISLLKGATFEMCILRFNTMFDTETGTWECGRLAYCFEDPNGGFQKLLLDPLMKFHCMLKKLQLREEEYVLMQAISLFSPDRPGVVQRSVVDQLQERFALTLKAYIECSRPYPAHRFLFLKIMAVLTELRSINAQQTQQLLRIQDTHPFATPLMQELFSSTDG
Chain of Cytochrome P450 2C9 (Homo sapiens) (P11712 whole entry, looked up): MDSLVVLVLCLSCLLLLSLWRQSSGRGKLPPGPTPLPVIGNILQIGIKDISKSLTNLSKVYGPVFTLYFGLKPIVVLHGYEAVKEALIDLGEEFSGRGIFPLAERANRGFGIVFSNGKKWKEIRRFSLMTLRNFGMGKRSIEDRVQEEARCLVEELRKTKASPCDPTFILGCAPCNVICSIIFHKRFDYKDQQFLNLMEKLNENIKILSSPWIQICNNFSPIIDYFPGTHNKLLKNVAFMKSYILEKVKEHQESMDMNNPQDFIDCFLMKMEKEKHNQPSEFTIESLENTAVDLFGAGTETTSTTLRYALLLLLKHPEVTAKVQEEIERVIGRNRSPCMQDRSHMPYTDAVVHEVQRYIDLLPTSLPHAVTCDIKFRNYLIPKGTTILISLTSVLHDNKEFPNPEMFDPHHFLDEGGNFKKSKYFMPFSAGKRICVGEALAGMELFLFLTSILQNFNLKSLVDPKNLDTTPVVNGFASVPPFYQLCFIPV
Chain of Thyrotropin-releasing hormone receptor (Homo sapiens) (P34981 whole entry, looked up): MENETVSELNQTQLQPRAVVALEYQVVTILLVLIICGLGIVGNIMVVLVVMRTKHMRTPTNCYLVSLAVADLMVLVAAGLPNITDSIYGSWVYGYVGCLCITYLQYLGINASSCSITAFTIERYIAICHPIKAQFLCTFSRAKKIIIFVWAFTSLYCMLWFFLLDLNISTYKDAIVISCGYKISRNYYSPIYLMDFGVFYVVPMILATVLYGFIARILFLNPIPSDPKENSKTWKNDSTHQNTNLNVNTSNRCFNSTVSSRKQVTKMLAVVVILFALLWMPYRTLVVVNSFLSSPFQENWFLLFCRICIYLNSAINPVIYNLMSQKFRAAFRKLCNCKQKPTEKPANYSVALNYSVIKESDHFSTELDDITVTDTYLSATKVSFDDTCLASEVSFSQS
Chain of Nuclear receptor subfamily 1 group I member 2 (Homo sapiens) (O75469 whole entry, looked up): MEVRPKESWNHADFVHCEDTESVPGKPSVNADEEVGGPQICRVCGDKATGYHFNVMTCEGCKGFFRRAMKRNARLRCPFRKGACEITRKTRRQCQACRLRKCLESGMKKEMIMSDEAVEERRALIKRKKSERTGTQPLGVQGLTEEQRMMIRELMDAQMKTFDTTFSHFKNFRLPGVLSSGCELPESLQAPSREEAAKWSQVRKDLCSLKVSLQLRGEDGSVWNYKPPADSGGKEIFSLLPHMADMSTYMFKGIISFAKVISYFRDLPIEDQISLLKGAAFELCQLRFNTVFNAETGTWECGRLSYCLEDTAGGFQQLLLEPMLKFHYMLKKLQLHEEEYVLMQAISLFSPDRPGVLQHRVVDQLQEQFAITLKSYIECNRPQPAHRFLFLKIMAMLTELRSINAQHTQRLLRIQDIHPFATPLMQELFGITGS
Chain of Cytochrome P450 1A2 (Homo sapiens) (P05177 whole entry, looked up): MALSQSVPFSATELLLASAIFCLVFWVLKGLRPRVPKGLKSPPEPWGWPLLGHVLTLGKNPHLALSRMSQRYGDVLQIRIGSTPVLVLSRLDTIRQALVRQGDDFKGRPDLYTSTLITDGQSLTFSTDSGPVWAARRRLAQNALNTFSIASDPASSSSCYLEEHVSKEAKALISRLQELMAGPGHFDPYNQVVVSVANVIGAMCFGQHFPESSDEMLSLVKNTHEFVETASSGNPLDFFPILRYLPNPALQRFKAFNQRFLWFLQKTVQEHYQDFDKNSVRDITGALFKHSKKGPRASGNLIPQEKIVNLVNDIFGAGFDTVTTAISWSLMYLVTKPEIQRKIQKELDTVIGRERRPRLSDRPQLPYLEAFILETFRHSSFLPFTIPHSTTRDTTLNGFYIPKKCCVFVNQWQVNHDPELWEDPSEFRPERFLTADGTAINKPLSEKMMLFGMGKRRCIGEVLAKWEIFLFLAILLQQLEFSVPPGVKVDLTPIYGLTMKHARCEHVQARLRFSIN
Chain of Cytochrome P450 3A4 (Homo sapiens) (P08684 whole entry, looked up): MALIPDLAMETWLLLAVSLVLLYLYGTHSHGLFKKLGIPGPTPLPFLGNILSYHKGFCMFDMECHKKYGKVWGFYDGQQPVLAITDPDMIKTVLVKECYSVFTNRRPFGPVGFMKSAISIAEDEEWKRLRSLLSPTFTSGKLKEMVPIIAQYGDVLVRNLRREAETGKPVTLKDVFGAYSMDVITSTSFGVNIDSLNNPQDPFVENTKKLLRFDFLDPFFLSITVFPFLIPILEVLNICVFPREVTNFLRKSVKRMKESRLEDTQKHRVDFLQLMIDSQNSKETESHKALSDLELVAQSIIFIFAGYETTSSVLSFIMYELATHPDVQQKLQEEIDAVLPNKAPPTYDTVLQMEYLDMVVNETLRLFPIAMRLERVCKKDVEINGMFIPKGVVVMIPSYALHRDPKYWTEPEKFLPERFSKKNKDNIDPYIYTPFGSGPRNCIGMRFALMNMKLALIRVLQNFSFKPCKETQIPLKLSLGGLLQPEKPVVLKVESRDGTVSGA
Chain of Cytochrome P450 2D6 (Homo sapiens) (P10635 whole entry, looked up): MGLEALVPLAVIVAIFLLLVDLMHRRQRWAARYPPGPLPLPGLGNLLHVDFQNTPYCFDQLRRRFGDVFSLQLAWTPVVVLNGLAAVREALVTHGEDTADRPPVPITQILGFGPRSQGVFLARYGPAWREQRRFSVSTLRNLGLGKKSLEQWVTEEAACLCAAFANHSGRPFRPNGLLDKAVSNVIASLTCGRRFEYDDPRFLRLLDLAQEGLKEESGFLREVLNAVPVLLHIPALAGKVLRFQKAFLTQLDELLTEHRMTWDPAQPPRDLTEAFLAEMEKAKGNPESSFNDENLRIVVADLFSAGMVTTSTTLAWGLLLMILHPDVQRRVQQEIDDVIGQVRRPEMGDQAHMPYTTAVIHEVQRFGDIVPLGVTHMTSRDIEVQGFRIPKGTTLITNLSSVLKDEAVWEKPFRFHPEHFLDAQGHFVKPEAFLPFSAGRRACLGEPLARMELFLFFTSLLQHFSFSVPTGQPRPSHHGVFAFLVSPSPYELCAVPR
Chain of Cytochrome P450 2C19 (Homo sapiens) (P33261 whole entry, looked up): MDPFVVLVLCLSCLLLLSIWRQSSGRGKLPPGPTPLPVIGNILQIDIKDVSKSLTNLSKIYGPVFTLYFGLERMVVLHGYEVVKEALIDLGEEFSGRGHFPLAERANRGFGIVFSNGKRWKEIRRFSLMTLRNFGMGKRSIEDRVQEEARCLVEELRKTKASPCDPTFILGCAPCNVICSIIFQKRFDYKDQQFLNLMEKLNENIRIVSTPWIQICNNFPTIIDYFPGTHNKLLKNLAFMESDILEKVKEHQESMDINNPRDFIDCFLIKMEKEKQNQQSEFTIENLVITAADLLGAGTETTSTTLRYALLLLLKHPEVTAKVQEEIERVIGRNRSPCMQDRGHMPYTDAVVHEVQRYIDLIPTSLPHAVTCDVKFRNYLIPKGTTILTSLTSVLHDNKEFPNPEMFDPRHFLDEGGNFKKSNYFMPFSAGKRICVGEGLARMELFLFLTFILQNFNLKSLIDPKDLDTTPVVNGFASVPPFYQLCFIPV

CCCCCCCCSCCO
active: Potency [8] 20 µM | Potency [9] 44.8 µM | Potency [10] 39.9 µM
inactive: Potency [1] | Potency [2] | Potency [3] | outcome [4] | Potency [5] | Potency [6] | Potency [7] | Potency [11] | Potency [12]

CC1=C(/C=C/C(C)=C\C=C\C(C)=C\C(=O)O)C(C)(C)CCC1
inactive: Potency [13] | Potency [2] | outcome [4] | Potency [10]
active: Potency [6] 54.5 µM | Potency [8] 35.6 µM | Potency [12] 22.4 µM

CC1=CC(O)CC(C)(C)C1 (configuration not stated)
inactive: Potency [1] | Potency [2] | Potency [3] | outcome [4] | Potency [5] | Potency [6] | Potency [7] | Potency [8] | Potency [9] | Potency [10] | Potency [11] | Potency [12]

Nc1nc(Cl)nc2c1ncn2[C@@H]1O[C@H](CO)[C@@H](O)[C@@H]1F
active: Potency [6] 0.531 µM | Potency [15] 1 µM
inactive: Potency [13] | Potency [2] | outcome [4] | Potency [5] | max activation [14] -7.37% | Potency [7] | Potency [8] | Potency [9] | Potency [10] | Potency [11] | Potency [12]

CCC1(C)CC(=O)NC1=O (configuration not stated)
inactive: Potency [1] | Potency [2] | Potency [3] | outcome [4] | Potency [5] | Potency [6] | max activation [14] -2.98% | Potency [16] | Potency [15] | Potency [7] | Potency [8] | Potency [9] | Potency [10] | Potency [11] | Potency [12]

CCCCCCCCCCCCCCCCBr
inactive: activity change, negative = cytotoxicity [1] -1.37% [at 19 µM] | caspase activation [2] 2.76% [at 19 µM] | activity change, negative = cytotoxicity [3] 4.02% [at 19 µM] | caspase-3/7 activation [4] -0.176% [at 19 µM] | activity change, negative = cytotoxicity [5] 4.64% [at 19 µM] | activation [6] -5.34% [at 19 µM] | activity change, negative = inhibition [7] -8.89% [at 23.6 µM] | activity change, negative = inhibition [8] 0.164% [at 23.6 µM] | activity change, negative = inhibition [9] -1.68% [at 23.6 µM] | activity change, negative = inhibition [12] -0.429% [at 23.6 µM]

CCOC(=O)OCC
inactive: Potency [1] | Potency [2] | Potency [3] | outcome [4] | Potency [5] | Potency [6] | Potency [8] | Potency [9] | Potency [11]
active: Potency [7] 23.3 µM | Potency [10] 41.5 µM

CCOCCn1c(C2CCN(CCc3ccc(C(C)(C)C(=O)O)cc3)CC2)nc2ccccc21
inactive: Potency [1] | Potency [2] | Potency [3] | outcome [4] | Potency [5] | Potency [6] | Potency [7] | Potency [8] | Potency [9] | Potency [12]

CCC(Cc1ccccc1)(C(=O)c1ccc(N2CCOCC2)cc1)N(C)C (configuration not stated)
active: Potency [6] 30.6 µM | Potency [7] 7.96 µM | Potency [8] 39.9 µM | Potency [9] 35.6 µM | Potency [11] 13.8 µM
inactive: Potency [13] | Potency [2] | outcome [4] | Potency [10]

CC(=O)N(c1onc(C)c1C)S(=O)(=O)c1ccc(N)cc1
inactive: Potency [1] | Potency [2] | Potency [3] | outcome [4] | Potency [5] | Potency [6] | Potency [7] | Potency [8] | Potency [9] | Potency [10] | Potency [11]

CCCOC(=O)c1ccc(N)cc1
inactive: Potency [1] | Potency [2] | Potency [3] | outcome [4] | Potency [5] | Potency [6] | max activation [14] 14.2% | Potency [16] | Potency [15] | Potency [11]
active: Potency [8] 24.5 µM | Potency [10] 6.45 µM

CCN(Cc1cccc(S(=O)(=O)O)c1)c1ccc(C(=C2C=CC(=[N+](CC)Cc3cccc(S(=O)(=O)[O-])c3)C=C2)c2ccccc2)cc1
inactive: Potency [13] | Potency [2] | outcome [4] | Potency [6] | Potency [10] | Potency [11]
active: Potency [8] 62.8 µM | Potency [9] 28 µM

NC(=O)Cn1c(=O)cc(CCN2CCN(c3nccc4sccc34)CC2)c2ccc(F)cc21
inactive: Potency [13] | Potency [2] | outcome [4] | Potency [6] | Potency [10] | Potency [11]
active: Potency [7] 35.6 µM | Potency [9] 63.3 µM | Potency [12] 5.64 µM

CO[C@H]1O[C@H](CO)[C@@H](O)[C@H](O)[C@H]1O
inactive: Potency [1] | Potency [2] | Potency [3] | outcome [4] | Potency [5] | Potency [6] | Potency [7] | Potency [8] | Potency [9] | Potency [10] | Potency [12]

Cc1nc2ccccc2s1
inactive: Potency [1] | Potency [2] | Potency [3] | outcome [4] | Potency [5] | Potency [6] | Potency [7] | Potency [9] | Potency [11] | Potency [12]
active: Potency [8] 80.2 µM

CC1C2CC(CC2C2CCCC(O)C2)C1(C)C (configuration not stated)
inactive: Potency [13] | outcome [4] | Potency [5] | Potency [6] | Potency [7]
active: Potency [3] 68.6 µM | Potency [8] 35.6 µM | Potency [9] 35.6 µM | Potency [11] 24.5 µM

CN(C)CCOC1=Cc2ccccc2Sc2ccc(Cl)cc21
active: Potency [7] 4.36 µM | Potency [10] 18.2 µM
inactive: Potency [13] | outcome [4] | Potency [5] | Potency [6] | Potency [8] | Potency [9]

C=CCCCCCCCCCCCCCCCC
inactive: activity change, negative = cytotoxicity [1] 0.0327% [at 8.39 µM] | caspase activation [2] -6.49% [at 8.39 µM] | activity change, negative = cytotoxicity [3] 7.02% [at 8.39 µM] | caspase-3/7 activation [4] 0.114% [at 8.39 µM] | activity change, negative = cytotoxicity [5] -1.16% [at 8.39 µM] | activation [6] -1.52% [at 8.39 µM] | activity change, negative = inhibition [7] 0.602% [at 10.5 µM] | activity change, negative = inhibition [8] 5.26% [at 10.5 µM] | activity change, negative = inhibition [9] 3.76% [at 10.5 µM] | activity change, negative = inhibition [10] -11.2% [at 10.5 µM] | activity change, negative = inhibition [11] -0.108% [at 6.97 µM] | activity change, negative = inhibition [12] 6.02% [at 10.5 µM]

C=CCNc1nc(NCC=C)nc(N2CCN(C(c3ccc(F)cc3)c3ccc(F)cc3)CC2)n1
inactive: Potency [13] | Potency [2] | outcome [4] | Potency [5] | Potency [8] | Potency [10]
active: Potency [6] 13.3 µM
